The whole screen tested about 39,000 compounds, of which about 1,500 (3.8%) were called active. The list comes from a sample in which actives are over-represented; it also holds similar structures and randomly drawn compounds.

This assay relates to HSkMC (human skeletal muscle cells). The assay is described as follows: cytotoxicity call (relative viability < 0.9). The conditions noted are these: 10 µM.
`C[C@@H]1CCCCO[C@H](CN(C)S(=O)(=O)c2cccs2)[C@@H](C)CN([C@@H](C)CO)C(=O)c2cc(NC(=O)Nc3cccc4ccccc34)ccc2O1`: the cytotoxicity call is “inactive”.

Regarding `C[C@H](CO)N1C[C@H](C)[C@H](CN(C)C(=O)Nc2ccc(C(F)(F)F)cc2)Oc2ccc(NC(=O)Nc3ccccc3)cc2C1=O`, the cytotoxicity call is “active”.

`CN(C)CCN1C[C@H]2OCCN(Cc3cnn(C)c3)[C@H]2C1`: the cytotoxicity call was “inactive”.

As to `C[C@H]1CN([C@@H](C)CO)S(=O)(=O)c2ccc(Br)cc2O[C@H]1CN(C)C(=O)CCN1CCCCC1`, the cytotoxicity call is “inactive”.

Take `CCCCn1c(SCC(N)=O)nc2c1c(=O)n(C)c(=O)n2C`: the cytotoxicity call was “inactive”.

With `NCc1ccc(S(N)(=O)=O)cc1`, the cytotoxicity call is “inactive”.

Turning to `C[C@H]1CCCCO[C@H](CN(C)C(=O)Nc2cccc3ccccc23)[C@@H](C)CN([C@@H](C)CO)C(=O)c2cc(N(C)C)ccc2O1`, the cytotoxicity call was “inactive”.

On to `Cn1cncc1CN1CCO[C@]2(COCCN(S(C)(=O)=O)C2)C1`, for which the cytotoxicity call was “inactive”.

With `COc1ccc(S(=O)(=O)Nc2ccc3c(c2)C(=O)N([C@H](C)CO)C[C@H](C)[C@@H](CN(C)C(=O)Nc2ccccc2)OCCCC[C@@H](C)O3)cc1`, the cytotoxicity call was “inactive”.

`C[C@@H]1CN([C@@H](C)CO)C(=O)c2cc(NC(=O)c3ccncc3)ccc2O[C@@H](C)CCCCO[C@H]1CN(C)C(=O)Nc1ccc2c(c1)OCO2`: the cytotoxicity call was “inactive”.

For the compound `C[C@H]1CN([C@@H](C)CO)C(=O)c2cc(C#Cc3ccccc3F)cnc2O[C@H]1CN(C)C(=O)Cc1cccnc1`, the cytotoxicity call was “inactive”.

Take `COc1ccc(S(=O)(=O)N(C)C[C@@H]2OCc3cn(nn3)CCCC(=O)N([C@H](C)CO)C[C@@H]2C)cc1`: the cytotoxicity call was “inactive”.

In the case of `Cn1cnc(S(=O)(=O)N2C[C@@H](O)COC[C@H]3O[C@H](CC(=O)NC4CCC4)CC[C@@H]32)c1`, the cytotoxicity call was “inactive”.

On to `Cn1c(=O)c2c(ncn2CC(=O)O)n(C)c1=O`, for which the cytotoxicity call was “inactive”.

In the case of `COCC(=O)Nc1ccc2c(c1)OC[C@@H](C)N(C(=O)Cc1ccccn1)C[C@@H](C)[C@H](OC)CN(C)C2=O`, the cytotoxicity call was “inactive”.

As to `C[C@@H]1CN([C@H](C)CO)C(=O)Cc2cc(NC(=O)Nc3ccc(C(F)(F)F)cc3)ccc2O[C@H]1CN(C)Cc1ccc(Oc2ccccc2)cc1`, the cytotoxicity call is “active”.

As for `Cc1noc(C)c1NC(=O)Nc1ccc2c(c1)C(=O)N([C@@H](C)CO)C[C@H](C)[C@@H](CN(C)Cc1ccncc1)OCCCC[C@@H](C)O2`, the cytotoxicity call is “inactive”.

Take `C[C@@H]1CCCCO[C@@H](CN(C)Cc2ccc(Cl)c(Cl)c2)[C@@H](C)CN([C@H](C)CO)C(=O)c2cc(NS(=O)(=O)c3ccccc3)ccc2O1`: the cytotoxicity call was “inactive”.

As for `O=C(C[C@@H]1C=C[C@@H](NC(=O)CN2CCOCC2)[C@@H](CO)O1)NCc1cccc(F)c1`, the cytotoxicity call was “inactive”.

Take `C[C@H]1CN([C@@H](C)CO)C(=O)c2cccc(NC(=O)NC3CCCCC3)c2O[C@@H]1CN(C)Cc1ccc(-c2ccccc2)cc1`: the cytotoxicity call was “inactive”.

For `Cc1noc(C)c1S(=O)(=O)N(C)C[C@H]1OCCCC[C@@H](C)Oc2ccc(NS(C)(=O)=O)cc2C(=O)N([C@@H](C)CO)C[C@@H]1C`, the cytotoxicity call was “inactive”.

Regarding `C[C@@H]1CN([C@@H](C)CO)C(=O)Cc2cc(NC(=O)Nc3ccc(C(F)(F)F)cc3)ccc2O[C@H]1CN(C)Cc1ccc(Cl)c(Cl)c1`, the cytotoxicity call was “active”.

Take `C[C@@H]1CCCCO[C@@H](CN(C)Cc2ccc(C(F)(F)F)cc2)[C@@H](C)CN([C@@H](C)CO)C(=O)c2cc(NC(=O)Nc3ccc(C(F)(F)F)cc3)ccc2O1`: the cytotoxicity call is “active”.

With `CCOc1cc(OCC)cc(C(=O)N[C@@H](Cc2ccc(-n3cc(-c4ccc(C(=O)NO)s4)nn3)cc2)C(=O)OC)c1`, the cytotoxicity call is “inactive”.

With `C[C@@H]1CN([C@@H](C)CO)C(=O)c2cc(NC(=O)Nc3ccc4c(c3)OCO4)ccc2O[C@H]1CN(C)Cc1ccc(C(F)(F)F)cc1`, the cytotoxicity call is “active”.

In the case of `C[N+](C)(C)CCCCNC(=O)[C@H]1C[C@H]2C(=O)N3CCC[C@H]3C(=O)N2[C@H]1c1cccc(OCCO)c1`, the cytotoxicity call was “inactive”.

As for `COc1ccc(S(=O)(=O)Nc2ccc3c(c2)CC(=O)N([C@@H](C)CO)C[C@H](C)[C@H](CN(C)Cc2ccc(Oc4ccccc4)cc2)O3)cc1`, the cytotoxicity call is “active”.

For `C[C@@H]1CN([C@H](C)CO)C(=O)Cc2cc(NS(=O)(=O)c3cccs3)ccc2O[C@H]1CN(C)Cc1ccc(-c2ccccc2)cc1`, the cytotoxicity call is “inactive”.

Regarding `COC[C@H]1CNN1C(=O)c1cc(C)oc1C`, the cytotoxicity call is “inactive”.

For the compound `CCCC#Cc1cnc2c(c1)C(=O)N([C@H](C)CO)C[C@H](C)[C@H](CN(C)C(=O)c1ccc3c(c1)OCO3)O2`, the cytotoxicity call is “inactive”.

For the compound `O=C(Nc1cc(Cl)cc(Cl)c1O)c1c(O)c(Cl)cc(Cl)c1Cl`, the cytotoxicity call is “inactive”.

With `C[C@@H]1CN([C@@H](C)CO)C(=O)c2cc(NC(=O)C3CCCCC3)ccc2O[C@@H](C)CCCCO[C@@H]1CN(C)C(=O)Nc1cccc2ccccc12`, the cytotoxicity call was “inactive”.

Regarding `CCN1C(=O)CN(CC(=O)O)C1=O`, the cytotoxicity call is “inactive”.

Regarding `COc1ccc2c3c([nH]c2c1)[C@H](CO)N(C[C@]13CCN(CC1)Cc1ccccc1OC)C(=O)Nc1ccc(cc1)F`, the cytotoxicity call was “inactive”.

With `CC(C)NC(=O)Nc1cccc2c1O[C@H](CN(C)C(=O)NC1CCCCC1)[C@H](C)CN([C@@H](C)CO)C2=O`, the cytotoxicity call is “inactive”.

Take `C=CCOC(=O)[C@H]1[C@@H]2C(=O)O[C@@H](c3ccccc3)[C@@H](c3ccccc3)N2[C@@H](c2ccc(OCCOC(=O)[C@@H]3C[C@@H]4C(=O)N[C@@H](CCCCNC(C)=O)C(=O)N4[C@@H]3c3ccc(O)cc3)cc2)[C@]12C(=O)Nc1ccccc12`: the cytotoxicity call was “inactive”.

Turning to `C[C@@H]1CCCCO[C@@H](CN(C)Cc2ccc(C(=O)O)cc2)[C@@H](C)CN([C@@H](C)CO)C(=O)c2cc(NC(=O)Nc3ccc(C(F)(F)F)cc3)ccc2O1`, the cytotoxicity call was “inactive”.

Turning to `C[C@H]1CN([C@@H](C)CO)C(=O)c2cc(NS(=O)(=O)c3cn(C)cn3)ccc2O[C@@H]1CN(C)Cc1ccc(C(=O)O)cc1`, the cytotoxicity call was “inactive”.

As for `COc1ccc(NC(=O)Nc2ccc3c(c2)C(=O)N([C@@H](C)CO)C[C@H](C)[C@@H](CN(C)S(=O)(=O)c2c(C)noc2C)OCCCC[C@@H](C)O3)cc1`, the cytotoxicity call was “inactive”.

Consider `CC(C)NC(=O)[C@@H](N)c1ccccc1`, for which the cytotoxicity call was “inactive”.

For `CCn1nnc2c(=S)nc[nH]c21`, the cytotoxicity call is “inactive”.

As for `CC(C)NC(=O)Nc1cccc2c1O[C@H](CN(C)C(=O)Nc1ccc3c(c1)OCO3)[C@@H](C)CN([C@@H](C)CO)C2=O`, the cytotoxicity call is “inactive”.

As to `O=C(N[C@H]1C=C[C@H](CC(=O)N2CCOCC2)O[C@H]1CO)c1ccccn1`, the cytotoxicity call is “inactive”.

Turning to `C[C@H](CO)N1C[C@H](C)[C@@H](CN(C)S(C)(=O)=O)Oc2ccc(NC(=O)Nc3ccc(F)cc3)cc2CC1=O`, the cytotoxicity call is “inactive”.

Turning to `C=CC(C)(O)CCC=C(C)C` (centres undefined), the cytotoxicity call is “inactive”.

On to `C[C@H](CO)N1C[C@H](C)[C@H](CN(C)Cc2ccc(C(=O)Nc3ccccc3N)cc2)OCCCC[C@H](C)Oc2ccc(NC(=O)C3CCCCC3)cc2C1=O`, for which the cytotoxicity call is “inactive”.

For the compound `O=C(C[C@H]1CC[C@@H]2[C@H](COC[C@@H](O)CN2S(=O)(=O)c2cccc(Cl)c2)O1)N1CCOCC1`, the cytotoxicity call was “inactive”.

Take `C[C@@H]1CN([C@H](C)CO)C(=O)c2cc(NC(=O)c3ccccc3)ccc2O[C@@H](C)CCCCO[C@@H]1CN(C)Cc1ccc(Cl)c(Cl)c1`: the cytotoxicity call was “inactive”.

In the case of `O=C(C[C@@H]1C[C@H]2c3cc(NC(=O)Nc4ccc(C(F)(F)F)cc4)ccc3O[C@H]2[C@H](CO)O1)NCCc1ccccc1`, the cytotoxicity call is “active”.

In the case of `C[C@@H]1CN([C@H](C)CO)C(=O)c2cc(NC(=O)Nc3cccc4ccccc34)ccc2O[C@@H]1CN(C)Cc1ccc(-c2ccccc2)cc1`, the cytotoxicity call is “inactive”.

As to `C[C@@H]1CN([C@@H](C)CO)C(=O)c2cc(NC(=O)c3ccccc3)ccc2O[C@@H](C)CCCCO[C@@H]1CN(C)C(=O)NC1CCCCC1`, the cytotoxicity call was “inactive”.

Consider `C[C@@H]1CN([C@H](C)CO)C(=O)c2cc(NC(=O)Nc3cccc4ccccc34)ccc2O[C@H]1CN(C)CC1CCCCC1`, for which the cytotoxicity call is “inactive”.

Consider `Cc1ccc(S(=O)(=O)Nc2ccc3c(c2)CC(=O)N([C@H](C)CO)C[C@@H](C)[C@@H](CN(C)S(=O)(=O)c2ccc(F)cc2)O3)cc1`, for which the cytotoxicity call is “inactive”.

With `C=CC[C@H](CC(=O)N(CCO)Cc1ccccc1)C(=O)N[C@H](COC(=O)[C@@H](CC=C)CC(=O)OC(C)(C)C)Cc1c[nH]c2ccccc12`, the cytotoxicity call was “inactive”.

Consider `O=C(NCc1ccccc1)[C@@]1(CCS(=O)(=O)c2ccccc2)COC(c2ccc(OCCCO)cc2)=N1`, for which the cytotoxicity call is “inactive”.

For the compound `COC(=O)C1=C(C)NC(C)=C(C(=O)OCCCN2CCC(c3ccccc3)(c3ccccc3)CC2)[C@H]1c1cccc([N+](=O)[O-])c1`, the cytotoxicity call is “active”.

Take `C[C@@H]1CCCCO[C@H](CN(C)Cc2ccc(Cl)c(Cl)c2)[C@@H](C)CN([C@@H](C)CO)C(=O)c2cc(NS(=O)(=O)c3ccccc3)ccc2O1`: the cytotoxicity call is “active”.

For the compound `C[C@H](CO)N1C[C@H](C)[C@H](CN(C)Cc2ccc(Oc3ccccc3)cc2)Oc2c(NC(=O)c3ccc(-c4nccs4)cc3)cccc2C1=O`, the cytotoxicity call was “active”.

Regarding `Cc1noc(C)c1NC(=O)Nc1ccc2c(c1)C(=O)N([C@@H](C)CO)C[C@@H](C)[C@H](CN(C)Cc1ccccc1)OCCCC[C@@H](C)O2`, the cytotoxicity call was “inactive”.

In the case of `COc1ccccc1CN(C)C[C@H]1OCc2ccccc2-c2c(n(C)c3ccccc23)C(=O)N([C@@H](C)CO)C[C@@H]1C`, the cytotoxicity call was “inactive”.

On to `COc1ncc(-c2nc(N3CCOCC3)nc3c(CN4CCC(C(C)(C)O)CC4)cc(F)cc23)cc1NS(C)(=O)=O`, for which the cytotoxicity call is “inactive”.

As to `COc1ccc(S(=O)(=O)N(C)C[C@H]2Oc3ccc(NC(=O)C4CC4)cc3CC(=O)N([C@H](C)CO)C[C@@H]2C)cc1`, the cytotoxicity call is “inactive”.

As for `C[C@@H]1CN([C@@H](C)CO)C(=O)c2cccc(NC(=O)Nc3ccc(C(F)(F)F)cc3)c2O[C@@H]1CN(C)Cc1ccc(Oc2ccccc2)cc1`, the cytotoxicity call is “active”.

In the case of `Cc1noc(C)c1NC(=O)Nc1ccc2c(c1)C(=O)N([C@H](C)CO)C[C@H](C)[C@@H](CN(C)Cc1ccc(Oc3ccccc3)cc1)O2`, the cytotoxicity call was “inactive”.
